Data taken from ChEMBL document CHEMBL4513216, “Probing the Open Global Health Chemical Diversity Library for Multistage-Active Starting Points for Next-Generation Antimalarials” (ACS Infect Dis, 2020).
About 8,600 (12%) of roughly 69,000 compounds showed an effect of 50% or more. The entries come from a sample that favours strong results as a whole.

tested on: Plasmodium berghei; test: Screen against P. berghei liver stage (PbLuc), transformed with Luciferase, at 10uM; type: functional, HepG2; conditions: tested at 10 uM

Compared with `CC(C)c1noc(CN2CCCN(Cc3cccs3)CC2)n1`, `CN1CCc2[nH]cnc2C12CCN(C(=O)CCc1cccs1)CC2` is higher in INHIBITION: 11.6% for the first, 31.9% for the second.

Compared with `CCOC1Sc2nnc(C)n2N=C1c1ccc(Cl)cc1` (stereo not drawn), `CCOC(=O)N1CCN(C(=O)c2sc(-c3ccc(F)cc3)nc2C)CC1` is lower in INHIBITION: 31.8% for the first, 18.8% for the second.

First: CN(C(=O)c1ccc(S(=O)(=O)NC(C)(C)C)cc1)C1(C#N)CCC1
Second: CCC(C)NS(=O)(=O)c1ccc(C(=O)N(C)C2(C#N)CCC2)cc1 (stereo not drawn)
The INHIBITION of the first is higher: 50.4% for the first, 46.3% for the second.

Going from `CN(Cc1ccsc1)C(=O)c1ccc(S(=O)(=O)NC(C)(C)C)cc1` to `COC(=O)c1cccc(CN(C)C(C)c2ccccn2)c1` (stereo not drawn), the INHIBITION rises from -61.4% to 14.8%.

Going from `Cc1n[nH]c(C)c1-c1cnc(CC2CCCN(S(C)(=O)=O)C2)cn1` (stereo not drawn) to `CCNc1nc(C)c(C(=O)N2CCN(c3ncccc3C)CC2)s1`, the INHIBITION rises from -38.2% to -11.2%.

Compared with `Cc1cc(C)c2nc(C)c(C(=O)N3CCC(N4CCCC4)CC3)cc2c1`, `Cc1cc(C(=O)N2CCc3nc(C4CCCCN4)ncc3C2)cs1` (stereo not drawn) is lower in INHIBITION: 31% for the first, -17.7% for the second.

Compared with `CN1CCN(C(=O)CCn2c(C(F)(F)F)cc3cccnc32)CC1`, `CCCN1CCc2[nH]cnc2C12CCN(C(=O)CCn1cccn1)CC2` is higher in INHIBITION: -15.3% for the first, 54.8% for the second.

Going from `CCOC(=O)N1CCN(C(=O)c2sc(-c3ccncc3)nc2C)CC1` to `CCOC(=O)N1CCN(C(=O)c2sc(-c3ccccc3)nc2C)CC1`, the INHIBITION rises from 24% to 74.7%.

Going from `CCNc1nc(C)c(C(=O)N2CCC(C(O)Cc3ccccc3)CC2)s1` (stereo not drawn) to `CNc1nc(C)c(C(=O)N2CCC(C(O)Cc3ccccc3)CC2)s1` (stereo not drawn), the INHIBITION rises from 53.9% to 61.2%.

First: COc1nc(C)c(C(=O)N2CCC(C(O)Cc3ccccc3)CC2)s1 (stereo not drawn)
Second: Cc1nc(N)sc1C(=O)N1CCC(C(O)Cc2ccccc2)CC1 (stereo not drawn)
The INHIBITION of the first is lower: 18.5% for the first, 46.7% for the second.

First: Cc1cc(=O)c(C(=O)N2CCC(C(O)Cc3ccccc3)CC2)c(C)[nH]1 (stereo not drawn)
Second: CC(=O)N1CCN(C(=O)c2ccc(-c3cccc(C)c3)[nH]c2=O)CC1
The INHIBITION of the first is higher: 35.8% for the first, 35.7% for the second.

Going from `O=C([C@H]1CC[C@@H]2[C@@H](CCN2Cc2nccs2)O1)N1CCCCO1` to `O=C([C@@H]1CCS(=O)(=O)[C@@H]2CN(c3ncccn3)C[C@@H]21)N1CCOCC1`, the INHIBITION rises from 19.5% to 23.1%.

Going from `O=S1(=O)NCC2(CCCN(Cc3cccnc3)C2)Oc2ncccc21` (stereo not drawn) to `CC(=O)N1CCc2[nH]cnc2C12CCN(C(=O)Cc1ccccn1)CC2`, the INHIBITION falls from 40.8% to 8.31%.

First: c1cc(CCNc2ccc(CC3CCNC3)cn2)ccn1 (stereo not drawn)
Second: CN1CCNC(Cc2ccc(-c3ccncc3)cc2)C1=O (stereo not drawn)
The INHIBITION of the first is lower: 19.3% for the first, 22% for the second.

First: CCN1CCn2c(C)cnc2C12CCN(C(=O)N(C)C)CC2
Second: CCC(=O)N1CCC2(CC1)c1nc[nH]c1CCN2S(C)(=O)=O
The INHIBITION of the first is lower: -18.4% for the first, 1.81% for the second.

Compared with `O=C(Nc1cccnc1)[C@H]1C[C@@H]2CCN(c3nncs3)C[C@H]2O1`, `NC(=O)Nc1cccc(Oc2ccccn2)c1` is higher in INHIBITION: -13.2% for the first, -1.58% for the second.

Going from `Cn1cc(N2C(=O)CC[C@@H]3[C@H]2CCN3Cc2cccc(C#N)c2)cn1` to `Cc1cnn(CCNCc2ccc(C#N)cc2)c1`, the INHIBITION rises from -24.1% to 6.8%.

Compared with `CC(C)n1cnnc1CN(C)Cc1cnc(-c2ccccn2)nc1`, `CC(c1cccs1)N(C)Cc1cnc(-c2ccccn2)nc1` (stereo not drawn) is higher in INHIBITION: -36.3% for the first, 66.5% for the second.

Compared with `Cc1cnn(CCNCc2cc(-c3ccccc3)no2)c1`, `Cc1ccc(-c2cc(CNCCn3cc(C)cn3)on2)cc1` is higher in INHIBITION: 20.4% for the first, 60.4% for the second.

First: Cc1cnn(CCNCc2cc(C)no2)c1
Second: Cc1cnn(CCNCc2ccccc2F)c1
The INHIBITION of the first is higher: 38.8% for the first, -14.6% for the second.

First: Cc1cnn(CCNCc2ccccc2C#N)c1
Second: CCC(=O)N1CCC(Cc2ccccc2-c2ccccc2F)(C(N)=O)C1 (stereo not drawn)
The INHIBITION of the first is higher: 51% for the first, 29.2% for the second.

Going from `CCN(CC1CCCO1)C(=O)NCCNC(=O)c1ccccc1F` (stereo not drawn) to `COc1ccccc1OCC(=O)NCC(C)(O)C1CC1` (stereo not drawn), the INHIBITION falls from 34.5% to -3.51%.

First: CCC(Nc1cccc(Oc2ccc(C#N)cc2)c1)C(N)=O (stereo not drawn)
Second: CCC(Nc1cccc(Oc2ccccn2)c1)C(N)=O (stereo not drawn)
The INHIBITION of the first is lower: 29.6% for the first, 62% for the second.

Going from `CN1CCC(c2nnc(CN3CCCCC3)n2C)CC1` to `CCCN1CCc2[nH]cnc2C12CCN(C(=O)Cn1ccnc1C)CC2`, the INHIBITION rises from 25.4% to 57%.

Compared with `CCN1CCc2[nH]cnc2C12CCN(C(=O)CCc1cccs1)CC2`, `CC(=O)N1CCc2[nH]cnc2C12CCN(C(=O)Cc1cccs1)CC2` is higher in INHIBITION: 26% for the first, 61.5% for the second.

First: CC(=O)N1CCc2[nH]cnc2C12CCN(C(=O)CCn1cccn1)CC2
Second: CCN1CCc2[nH]cnc2C12CCN(C(=O)CCCn1cncn1)CC2
The INHIBITION of the first is lower: 35.2% for the first, 36.3% for the second.

`CN1CCc2c(CNc3ncccn3)n[nH]c2C1` showed an INHIBITION of 27.5%.
